{
  "source": "ChEMBL document CHEMBL3988442",
  "about": "“University of Dundee, Small-Polar-MMV Screening Library” (2021)",
  "note": "About 1,200 (3.2%) of roughly 38,000 compounds showed an effect of 50% or more. The median lay at about -58%. The full list was thinned out, with strong results kept by preference.",
  "data": [
    {"system": "Plasmodium falciparum", "assay": "Calibr Malaria Delayed Death Assay SOP", "format": "functional, organism-based", "design": "scale not given: in the data most compounds retested in dose-response had high values", "settings": "concentration 4.99e-06 (unit not given; other assays of the set use mol/L)", "units": {"Percent Effect": "%"}, "values": [
      {"smiles": "O=C(Cn1cc(C2CC2)nn1)N(Cc1ccco1)Cc1cccs1", "Percent Effect": -76.11},
      {"smiles": "CN(C)S(=O)(=O)N1CC[C@]2(O)CCN(CCc3cccc(F)c3)C[C@@H]2C1", "Percent Effect": 52.04},
      {"smiles": "Cc1noc(CN(C)CC2CCCN(CCc3ccc(Cl)cc3)C2)n1", "note": "(stereo not given)", "Percent Effect": -81.63},
      {"smiles": "I.c1ccc(Sc2ccc3c(c2)OCO3)c(CNC2=NCCN2)c1", "Percent Effect": 83.34},
      {"smiles": "O=C(NC1CCN(CC2CC2)C1)c1ccc(N2CCC(O)CC2)cc1", "note": "(stereo not given)", "Percent Effect": -9.255},
      {"smiles": "Cn1cc(CN2C[C@H]3CCC[C@@]3(COCC3CC3)C2)cn1.O=C(O)C(F)(F)F", "Percent Effect": 51.84},
      {"smiles": "CC(NC(=O)CSCC#N)c1ccccc1", "note": "(stereo not given)", "Percent Effect": -131},
      {"smiles": "COc1cc(C(=O)NCc2ccc3c(c2)CCCN3C)cc(OC)c1Br", "Percent Effect": 65},
      {"smiles": "CN(C)C(C)(C)CNC(=O)C(C)(C)c1ccccc1F", "Percent Effect": 51.42},
      {"smiles": "O=C(NCCc1cccc(Cl)c1)C1CCOCC1", "Percent Effect": -133.6},
      {"smiles": "O=C1CN(C(=O)c2cccc(C(F)(F)F)c2)CC(O)CN1CC1CC1", "note": "(stereo not given)", "Percent Effect": -23.92},
      {"smiles": "O=C(NCc1cc2n(n1)CCCNC2)C1(c2ccc(Cl)cc2)CCC1", "Percent Effect": -15.95},
      {"smiles": "CC(C)(C)c1oc(C(N)=O)cc1CN1CCCCC(N)C1", "note": "(stereo not given)", "Percent Effect": 3.928},
      {"smiles": "CCc1cc(C(=O)N2CC[C@@H](c3ccc4ccccc4c3)[C@H](O)C2)[nH]n1", "Percent Effect": 17.14},
      {"smiles": "Cn1cc(CNCC(c2ccc(Cl)cc2)n2cccn2)cn1", "note": "(stereo not given)", "Percent Effect": 16.07},
      {"smiles": "COc1ccccc1N1CCC(CNS(=O)(=O)c2c(C)nn(C)c2C)C1", "note": "(stereo not given)", "Percent Effect": -22.9},
      {"smiles": "N[C@H]1CN(C(=O)c2cnc3cc(Cl)ccc3c2O)C[C@@H]1C1CC1", "Percent Effect": -23.25},
      {"smiles": "CN1CCc2c1nc1c(c2N)CCC1", "Percent Effect": -63.1},
      {"smiles": "Cc1nc(N2CCCC(N3CCCC3)C2)c2cnn(C)c2n1", "note": "(stereo not given)", "Percent Effect": -29.13},
      {"smiles": "CCc1nc(NCC2CCCN(C(=O)C3CC3)C2)c2cnn(C)c2n1", "note": "(stereo not given)", "Percent Effect": -178},
      {"smiles": "O=C(NCCc1coc(-c2ccccc2)n1)NC1CC1", "Percent Effect": -110.7},
      {"smiles": "COc1ccc(-c2nc3c([nH]2)CCCNC3=O)cc1OC", "Percent Effect": -190.2},
      {"smiles": "Cc1nn(C)c2nc(NCCCN3CCCC(C(N)=O)C3)sc12", "note": "(stereo not given)", "Percent Effect": -133.1},
      {"smiles": "O=C(O)C(F)(F)F.O=C(O)C(F)(F)F.c1cc(CN2CC[C@H]3CO[C@H](CN4CCOCC4)[C@H]3C2)cs1", "Percent Effect": -2.124},
      {"smiles": "CCN(CC)c1ncnc2c1CCN(c1ccc(C)nn1)CC2", "Percent Effect": -148.5},
      {"smiles": "COc1cccc(C(=O)N2CCCC(CNS(C)(=O)=O)C2)c1", "note": "(stereo not given)", "Percent Effect": -46.69},
      {"smiles": "COc1cc(Cl)c(CN2CCC(C(N)=O)C2)cc1Cl", "note": "(stereo not given)", "Percent Effect": 3.59},
      {"smiles": "COc1ccc(F)c(CN2CC(=O)N(c3ccccc3C)CC2C)c1", "note": "(stereo not given)", "Percent Effect": 6.943},
      {"smiles": "Cc1ccc(CN2CC[C@H]3CO[C@H](CN(C)C)[C@H]3C2)o1", "Percent Effect": -9.526},
      {"smiles": "CC(NCCN1CCC(N(C)C)CC1)c1ccc(F)cc1N(C)C", "note": "(stereo not given)", "Percent Effect": 55.63},
      {"smiles": "O=C(c1ncccn1)N1C[C@@H]2COC[C@]2(COc2cccnc2)C1", "Percent Effect": -80.86},
      {"smiles": "Cc1ccc(CS(=O)(=O)NCc2ccco2)cc1", "Percent Effect": -37.35},
      {"smiles": "CCCN1CCC(c2nc3ccc(-c4cccc(F)c4)cn3n2)CC1.O=C(O)C(F)(F)F", "Percent Effect": 31.95},
      {"smiles": "CSc1ccc2c(C)cc(N[C@@H](C)CO)nc2c1", "Percent Effect": 13.21},
      {"smiles": "O=C(c1coc(COc2cccc3cnccc23)n1)N1CCCCCC1", "Percent Effect": 16.31},
      {"smiles": "Cc1csc(CN2CC[C@H]3O[C@H](C(=O)Nc4cccnc4)CC[C@H]32)n1.O=C(O)C(F)(F)F.O=C(O)C(F)(F)F", "Percent Effect": -21.13},
      {"smiles": "O=C(NCC1CCN(CCc2ccccc2)C1)c1cc(Cl)c[nH]1", "note": "(stereo not given)", "Percent Effect": 64.57},
      {"smiles": "CSCc1cccc(S(=O)(=O)NCCO)c1", "Percent Effect": -54.99},
      {"smiles": "CNS(=O)(=O)c1cccc(C(C)NCc2ccccc2)c1", "note": "(stereo not given)", "Percent Effect": 57.8},
      {"smiles": "COc1ccc(C[C@@H]2CC[C@H](CN(C)C3CCN(C)CC3)O2)cc1", "Percent Effect": 49.48},
      {"smiles": "CO[C@@H]1CCN(Cc2nccs2)C[C@@H]1Cc1ccccc1.O=C(O)C(F)(F)F", "Percent Effect": -15.24},
      {"smiles": "Cn1cc(CC(=O)N2CCC(Nc3cccnn3)CC2)c2ccccc21", "Percent Effect": -27.56},
      {"smiles": "CN(C)C(=O)c1nn(C)c2c1CN(Cc1cccs1)C2.O=C(O)C(F)(F)F.O=C(O)C(F)(F)F", "Percent Effect": -31.31},
      {"smiles": "COC(=O)c1cccn1C1CCN(C(=O)c2ccc(C)cc2O)CC1", "Percent Effect": -37.36},
      {"smiles": "N#Cc1cccc(CN2CCn3cc(Cn4cccn4)nc3C2)c1.O=C(O)C(F)(F)F.O=C(O)C(F)(F)F", "Percent Effect": 78.59},
      {"smiles": "COc1ccc(CN2CCC3(CC2)CN(c2ccccn2)CCO3)cc1.O=C(O)C(F)(F)F.O=C(O)C(F)(F)F", "Percent Effect": 60.62},
      {"smiles": "Cc1noc(C)c1CN1C[C@H]2CNC[C@H]2C1", "Percent Effect": 5.878},
      {"smiles": "COCCN(C)C[C@@H]1CN(C(=O)c2ccc(O)c(C)c2)C[C@@H]1CO", "Percent Effect": -85.42},
      {"smiles": "Cc1nc(CN2CCCC(N(C)Cc3c(C)noc3C)C2)no1", "note": "(stereo not given)", "Percent Effect": 57.32},
      {"smiles": "O=C(N1CCCC1)N1CCN(Cc2cccnc2)c2ncccc2C1.O=C(O)C(F)(F)F.O=C(O)C(F)(F)F", "Percent Effect": -47.54},
      {"smiles": "CC(C)NC(=O)CN1CCCNCC1", "Percent Effect": -82.69},
      {"smiles": "O=C(CN1CC(c2ccccc2)CC1=O)N1CCN(c2nccs2)CC1", "note": "(stereo not given)", "Percent Effect": -33.46},
      {"smiles": "CCCc1cnc(C)nc1N1CCC(Cc2ccc(CO)cc2)C1", "note": "(stereo not given)", "Percent Effect": -3.438},
      {"smiles": "O=S(=O)(NCC(O)c1ccoc1)c1ccc(Br)s1", "note": "(stereo not given)", "Percent Effect": -179.3},
      {"smiles": "CN(C)C1CCN(C(=O)c2ccnn2-c2ccc3ccccn23)CC1.O=C(O)C(F)(F)F", "Percent Effect": -10.05},
      {"smiles": "Cc1cc(C(=O)N2CCCC2)ccc1NCc1nc(CC(C)C)no1", "Percent Effect": -36.08},
      {"smiles": "Cc1nc(-c2cccc(N3CCC(N4CCCC4)CC3)c2)cs1", "Percent Effect": 70.2},
      {"smiles": "Cn1cc(CN2CCC3(CCCN(Cc4ccccn4)C3)CC2)cn1", "Percent Effect": -52.6},
      {"smiles": "CS(=O)(=O)N1CCC2(CCN(Cc3nccs3)CC2)CC1.O=C(O)C(F)(F)F", "Percent Effect": -92.74},
      {"smiles": "Cc1ccc(-c2cn[nH]c2C2CCCN(c3ncccn3)C2)cc1", "note": "(stereo not given)", "Percent Effect": -2.919},
      {"smiles": "Cc1cccnc1CNCC1(O)CCCN(CC(C)(C)C)C1=O", "note": "(stereo not given)", "Percent Effect": -8.334},
      {"smiles": "CCCS(=O)(=O)N1CC[C@@H]2[C@@H]1CC(=O)N2Cc1csc(C)n1", "Percent Effect": -243.1},
      {"smiles": "CC(C)Cc1nc(NC(=O)c2cccnc2)n[nH]1", "Percent Effect": -46.29},
      {"smiles": "COCC1c2c(cnn2C)CCN1C(=O)c1cscn1.O=C(O)C(F)(F)F", "note": "(stereo not given)", "Percent Effect": -119.3},
      {"smiles": "N#Cc1cccc(CNC(=O)Nc2cccnc2N2CCCC2)c1", "Percent Effect": -57.4},
      {"smiles": "CC(=O)c1cc2ncc(C(=O)NC3CC3)cc2[nH]1", "Percent Effect": -111.2},
      {"smiles": "Cn1nc(CN2CCCCC2)c2c1CN(C(=O)c1ccoc1)C2", "Percent Effect": 14.54},
      {"smiles": "COc1cc(C(C)=O)ccc1OCCNCc1ccco1.Cl", "Percent Effect": -1.065},
      {"smiles": "COCCCNC(=O)c1ccn(-c2ccc3ccccn23)n1", "Percent Effect": -7.182},
      {"smiles": "Cc1ccc(-n2ncc(C(=O)N(C)C3CCN(C)CC3)c2N)cc1C", "Percent Effect": -13.94}
    ]}
  ]
}
